# Test results: publication PMC11006913
# Key:
# Assay in all cases: PBM; 200 nM protein, PBS
# Settings in all cases: dsDNA, one strand shown
# HOXB4 [1] = target: HOXB4 (Homo sapiens, UniProt P17483 148-234)
# HOXA4 [2] = target: HOXA4 (Homo sapiens, UniProt Q00056 201-287, W262R)
# HOXB6 = HOXB6 (Homo sapiens, UniProt P17509 132-218, K202E)
# HOXA2 [3] = target: HOXA2 (Homo sapiens, UniProt O43364 129-215, R185T)
# HOXA4 [4] = target: HOXA4 (Homo sapiens, UniProt Q00056 201-287, R217L)
# HOXB4 [5] = target: HOXB4 (Homo sapiens, UniProt P17483 148-234, V174I)
# HOXA2 [6] = target: HOXA2 (Homo sapiens, UniProt O43364 129-215, R185K)
# HOXA4 [7] = target: HOXA4 (Homo sapiens, UniProt Q00056 201-287)
# PROP1 [8] = target: PROP1 (Homo sapiens, UniProt O75360 56-141)
# PROP1 [9] = target: PROP1 (Homo sapiens, UniProt O75360 56-141, R99H)
# VAX1 [10] = target: VAX1 (Homo sapiens, UniProt Q5SQQ9 86-172)
# PROP1 [11] = target: PROP1 (Homo sapiens, UniProt O75360 56-141, F88S)
# VAX1 [12] = target: VAX1 (Homo sapiens, UniProt Q5SQQ9 86-172, T142I)
# HOXA2 [13] = target: HOXA2 (Homo sapiens, UniProt O43364 129-215, Y150S)
# HOXA4 [14] = target: HOXA4 (Homo sapiens, UniProt Q00056 201-287, W262F)
# HOXA2 [15] = target: HOXA2 (Homo sapiens, UniProt O43364 129-215)
# VAX1 [16] = target: VAX1 (Homo sapiens, UniProt Q5SQQ9 86-172, K157R)
# HOXA7 [17] = target: HOXA7 (Homo sapiens, UniProt P31268 116-202)
# HOXD13 [18] = target: HOXD13 (Homo sapiens, UniProt P35453 263-343, T313R)
# HOXD13 [19] = target: HOXD13 (Homo sapiens, UniProt P35453 263-343)
# HOXD13 [20] = target: HOXD13 (Homo sapiens, UniProt P35453 263-343, T313A)
# HOXA7 [21] = target: HOXA7 (Homo sapiens, UniProt P31268 116-202, W177C)
# NKX2-6 = target: T1, NKX2-6 (Homo sapiens, UniProt A6NCS4 118-204, R150C)
# T1 sequence: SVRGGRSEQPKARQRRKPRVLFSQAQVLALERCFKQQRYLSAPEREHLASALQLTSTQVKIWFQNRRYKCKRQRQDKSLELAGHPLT
# ALX3 [22] = target: ALX3 (Homo sapiens, UniProt O95076 139-225, N203Q)
# ALX3 [23] = target: ALX3 (Homo sapiens, UniProt O95076 139-225)
# ALX3 [24] = target: ALX3 (Homo sapiens, UniProt O95076 139-225, L168Q)
# ALX3 [25] = target: ALX3 (Homo sapiens, UniProt O95076 139-225, L168V)
# ALX3 [26] = target: ALX3 (Homo sapiens, UniProt O95076 139-225, N203S)
# Chain of ALX3 (Homo sapiens, UniProt O95076 139-225, N203S) (O95076 139-225 N203S): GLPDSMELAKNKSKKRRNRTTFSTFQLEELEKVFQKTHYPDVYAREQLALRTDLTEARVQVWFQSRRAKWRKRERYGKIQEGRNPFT
# Chain of HOXA2 (Homo sapiens, UniProt O43364 129-215, Y150S) (O43364 129-215 Y150S): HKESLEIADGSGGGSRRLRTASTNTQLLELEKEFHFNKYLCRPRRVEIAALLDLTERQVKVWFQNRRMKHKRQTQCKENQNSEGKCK
# Chain of HOXA4 (Homo sapiens, UniProt Q00056 201-287) (Q00056 201-287): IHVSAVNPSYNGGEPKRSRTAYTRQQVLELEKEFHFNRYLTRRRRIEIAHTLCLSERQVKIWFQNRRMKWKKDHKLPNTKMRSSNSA
# Chain of HOXA2 (Homo sapiens, UniProt O43364 129-215, R185T) (O43364 129-215 R185T): as the sequence (O43364 129-215 Y150S) above, with S22Y, R57T counted along it
# Chain of HOXA4 (Homo sapiens, UniProt Q00056 201-287, R217L) (Q00056 201-287 R217L): as the sequence (Q00056 201-287) above, with R17L counted along it
# Chain of HOXA4 (Homo sapiens, UniProt Q00056 201-287, W262F) (Q00056 201-287 W262F): as the sequence (Q00056 201-287) above, with W62F counted along it
# Chain of HOXA2 (Homo sapiens, UniProt O43364 129-215, R185K) (O43364 129-215 R185K): as the sequence (O43364 129-215 Y150S) above, with S22Y, R57K counted along it
# Chain of HOXA4 (Homo sapiens, UniProt Q00056 201-287, W262R) (Q00056 201-287 W262R): as the sequence (Q00056 201-287) above, with W62R counted along it
# Chain of HOXA2 (Homo sapiens, UniProt O43364 129-215) (O43364 129-215): as the sequence (O43364 129-215 Y150S) above, with S22Y counted along it
# Chain of HOXB4 (Homo sapiens, UniProt P17483 148-234, V174I) (P17483 148-234 V174I): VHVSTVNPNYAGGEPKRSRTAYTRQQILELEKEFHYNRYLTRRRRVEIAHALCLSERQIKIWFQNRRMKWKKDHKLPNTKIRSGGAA
# Chain of HOXB4 (Homo sapiens, UniProt P17483 148-234) (P17483 148-234): as the sequence (P17483 148-234 V174I) above, with I27V counted along it
# Chain of VAX1 (Homo sapiens, UniProt Q5SQQ9 86-172, K157R) (Q5SQQ9 86-172 K157R): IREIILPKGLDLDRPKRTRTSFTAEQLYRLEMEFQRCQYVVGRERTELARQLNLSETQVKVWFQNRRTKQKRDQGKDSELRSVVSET
# Chain of VAX1 (Homo sapiens, UniProt Q5SQQ9 86-172) (Q5SQQ9 86-172): as the sequence (Q5SQQ9 86-172 K157R) above, with R72K counted along it
# Chain of VAX1 (Homo sapiens, UniProt Q5SQQ9 86-172, T142I) (Q5SQQ9 86-172 T142I): as the sequence (Q5SQQ9 86-172 K157R) above, with T57I, R72K counted along it
# Chain of ALX3 (Homo sapiens, UniProt O95076 139-225, L168V) (O95076 139-225 L168V): as the sequence (O95076 139-225 N203S) above, with L30V, S65N counted along it
# Chain of PROP1 (Homo sapiens, UniProt O75360 56-141) (O75360 56-141): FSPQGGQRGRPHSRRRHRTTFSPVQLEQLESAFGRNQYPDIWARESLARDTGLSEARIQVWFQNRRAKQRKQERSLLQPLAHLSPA
# Chain of ALX3 (Homo sapiens, UniProt O95076 139-225) (O95076 139-225): as the sequence (O95076 139-225 N203S) above, with S65N counted along it
# Chain of HOXA7 (Homo sapiens, UniProt P31268 116-202, W177C) (P31268 116-202 W177C): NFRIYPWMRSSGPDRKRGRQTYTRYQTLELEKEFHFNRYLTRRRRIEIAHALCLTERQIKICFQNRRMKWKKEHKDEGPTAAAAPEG
# Chain of ALX3 (Homo sapiens, UniProt O95076 139-225, L168Q) (O95076 139-225 L168Q): as the sequence (O95076 139-225 N203S) above, with L30Q, S65N counted along it
# Chain of HOXA7 (Homo sapiens, UniProt P31268 116-202) (P31268 116-202): as the sequence (P31268 116-202 W177C) above, with C62W counted along it
# Chain of PROP1 (Homo sapiens, UniProt O75360 56-141, F88S) (O75360 56-141 F88S): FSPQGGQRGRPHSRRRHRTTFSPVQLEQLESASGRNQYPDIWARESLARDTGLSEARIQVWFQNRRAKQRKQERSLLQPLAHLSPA
# Chain of HOXD13 (Homo sapiens, UniProt P35453 263-343, T313A) (P35453 263-343 T313A): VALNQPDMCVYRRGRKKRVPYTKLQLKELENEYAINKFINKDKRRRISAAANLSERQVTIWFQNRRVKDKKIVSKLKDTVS
# Chain of PROP1 (Homo sapiens, UniProt O75360 56-141, R99H) (O75360 56-141 R99H): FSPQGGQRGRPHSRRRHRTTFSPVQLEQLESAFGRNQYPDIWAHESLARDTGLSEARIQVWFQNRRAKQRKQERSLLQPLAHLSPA
# Chain of HOXD13 (Homo sapiens, UniProt P35453 263-343, T313R) (P35453 263-343 T313R): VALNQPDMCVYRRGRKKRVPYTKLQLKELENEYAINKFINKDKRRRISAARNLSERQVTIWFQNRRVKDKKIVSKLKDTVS
# Chain of HOXD13 (Homo sapiens, UniProt P35453 263-343) (P35453 263-343): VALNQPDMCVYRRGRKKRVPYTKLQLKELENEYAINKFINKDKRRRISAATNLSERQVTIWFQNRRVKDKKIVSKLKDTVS
# Chain of ALX3 (Homo sapiens, UniProt O95076 139-225, N203Q) (O95076 139-225 N203Q): as the sequence (O95076 139-225 N203S) above, with S65Q counted along it
# Chain of HOXB6 (P17509 132-218 K202E): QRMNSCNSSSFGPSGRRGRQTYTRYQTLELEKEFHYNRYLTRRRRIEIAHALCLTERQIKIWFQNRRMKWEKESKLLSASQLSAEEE
sequence,measurement,setting,value
TAATGATA,binding signal,HOXB4 [1],"13.4 upbm affinity estimate (log intensity, higher = more binding, comparable within an allelic series)"
same,binding signal,HOXA4 [2],"10.5 upbm affinity estimate (log intensity, higher = more binding, comparable within an allelic series)"
same,binding signal,HOXB6,"10 upbm affinity estimate (log intensity, higher = more binding, comparable within an allelic series)"
same,binding signal,HOXA2 [3],"12.2 upbm affinity estimate (log intensity, higher = more binding, comparable within an allelic series)"
same,binding signal,HOXA4 [4],"12.2 upbm affinity estimate (log intensity, higher = more binding, comparable within an allelic series)"
same,binding signal,HOXB4 [5],"14.1 upbm affinity estimate (log intensity, higher = more binding, comparable within an allelic series)"
same,binding signal,HOXA2 [6],"13.2 upbm affinity estimate (log intensity, higher = more binding, comparable within an allelic series)"
same,binding signal,HOXA4 [7],"13.9 upbm affinity estimate (log intensity, higher = more binding, comparable within an allelic series)"
same,binding signal,PROP1 [8],"9.99 upbm affinity estimate (log intensity, higher = more binding, comparable within an allelic series)"
same,binding signal,PROP1 [9],"9.25 upbm affinity estimate (log intensity, higher = more binding, comparable within an allelic series)"
same,binding signal,VAX1 [10],"12.7 upbm affinity estimate (log intensity, higher = more binding, comparable within an allelic series)"
same,binding signal,PROP1 [11],"7.61 upbm affinity estimate (log intensity, higher = more binding, comparable within an allelic series)"
same,binding signal,VAX1 [12],"12.5 upbm affinity estimate (log intensity, higher = more binding, comparable within an allelic series)"
same,binding signal,HOXA2 [13],"11 upbm affinity estimate (log intensity, higher = more binding, comparable within an allelic series)"
same,binding signal,HOXA4 [14],"11.6 upbm affinity estimate (log intensity, higher = more binding, comparable within an allelic series)"
same,binding signal,HOXA2 [15],"12.3 upbm affinity estimate (log intensity, higher = more binding, comparable within an allelic series)"
same,binding signal,VAX1 [16],"12.3 upbm affinity estimate (log intensity, higher = more binding, comparable within an allelic series)"
CTGGCGGC,binding signal,HOXB4 [1],"7.3 upbm affinity estimate (log intensity, higher = more binding, comparable within an allelic series)"
same,binding signal,HOXA4 [2],"9.71 upbm affinity estimate (log intensity, higher = more binding, comparable within an allelic series)"
same,binding signal,HOXA7 [17],"8.57 upbm affinity estimate (log intensity, higher = more binding, comparable within an allelic series)"
same,binding signal,HOXA2 [3],"7.15 upbm affinity estimate (log intensity, higher = more binding, comparable within an allelic series)"
same,binding signal,HOXA4 [4],"9.74 upbm affinity estimate (log intensity, higher = more binding, comparable within an allelic series)"
same,binding signal,HOXB4 [5],"7.49 upbm affinity estimate (log intensity, higher = more binding, comparable within an allelic series)"
same,binding signal,HOXD13 [18],"9.52 upbm affinity estimate (log intensity, higher = more binding, comparable within an allelic series)"
same,binding signal,HOXA2 [6],"10.3 upbm affinity estimate (log intensity, higher = more binding, comparable within an allelic series)"
same,binding signal,HOXD13 [19],"9.59 upbm affinity estimate (log intensity, higher = more binding, comparable within an allelic series)"
same,binding signal,HOXA4 [7],"9.58 upbm affinity estimate (log intensity, higher = more binding, comparable within an allelic series)"
same,binding signal,HOXD13 [20],"9.5 upbm affinity estimate (log intensity, higher = more binding, comparable within an allelic series)"
same,binding signal,HOXA2 [13],"10.5 upbm affinity estimate (log intensity, higher = more binding, comparable within an allelic series)"
same,binding signal,HOXA7 [21],"8.35 upbm affinity estimate (log intensity, higher = more binding, comparable within an allelic series)"
same,binding signal,HOXA4 [14],"9.86 upbm affinity estimate (log intensity, higher = more binding, comparable within an allelic series)"
same,binding signal,HOXA2 [15],"7.36 upbm affinity estimate (log intensity, higher = more binding, comparable within an allelic series)"
TATTTAAA,binding signal,HOXB4 [1],"11.2 upbm affinity estimate (log intensity, higher = more binding, comparable within an allelic series)"
same,binding signal,HOXA4 [2],"10.5 upbm affinity estimate (log intensity, higher = more binding, comparable within an allelic series)"
same,binding signal,HOXB4 [5],"11.2 upbm affinity estimate (log intensity, higher = more binding, comparable within an allelic series)"
same,binding signal,HOXA4 [7],"12 upbm affinity estimate (log intensity, higher = more binding, comparable within an allelic series)"
ACCGCCGG,binding signal,HOXB4 [1],"7.71 upbm affinity estimate (log intensity, higher = more binding, comparable within an allelic series)"
same,binding signal,HOXA4 [2],"9.74 upbm affinity estimate (log intensity, higher = more binding, comparable within an allelic series)"
same,binding signal,HOXA2 [3],"7.21 upbm affinity estimate (log intensity, higher = more binding, comparable within an allelic series)"
same,binding signal,HOXA4 [4],"9.58 upbm affinity estimate (log intensity, higher = more binding, comparable within an allelic series)"
same,binding signal,HOXB4 [5],"7.62 upbm affinity estimate (log intensity, higher = more binding, comparable within an allelic series)"
same,binding signal,NKX2-6,"9.49 upbm affinity estimate (log intensity, higher = more binding, comparable within an allelic series)"
same,binding signal,ALX3 [22],"7.72 upbm affinity estimate (log intensity, higher = more binding, comparable within an allelic series)"
same,binding signal,HOXA2 [6],"10.2 upbm affinity estimate (log intensity, higher = more binding, comparable within an allelic series)"
same,binding signal,HOXA4 [7],"9.85 upbm affinity estimate (log intensity, higher = more binding, comparable within an allelic series)"
same,binding signal,ALX3 [23],"7.95 upbm affinity estimate (log intensity, higher = more binding, comparable within an allelic series)"
same,binding signal,VAX1 [10],"7.52 upbm affinity estimate (log intensity, higher = more binding, comparable within an allelic series)"
same,binding signal,ALX3 [24],"7.7 upbm affinity estimate (log intensity, higher = more binding, comparable within an allelic series)"
same,binding signal,ALX3 [25],"7.65 upbm affinity estimate (log intensity, higher = more binding, comparable within an allelic series)"
same,binding signal,VAX1 [12],"7.48 upbm affinity estimate (log intensity, higher = more binding, comparable within an allelic series)"
same,binding signal,HOXA2 [13],"10.4 upbm affinity estimate (log intensity, higher = more binding, comparable within an allelic series)"
same,binding signal,HOXA4 [14],"9.75 upbm affinity estimate (log intensity, higher = more binding, comparable within an allelic series)"
same,binding signal,ALX3 [26],"7.69 upbm affinity estimate (log intensity, higher = more binding, comparable within an allelic series)"
same,binding signal,HOXA2 [15],"7.23 upbm affinity estimate (log intensity, higher = more binding, comparable within an allelic series)"
same,binding signal,VAX1 [16],"7.38 upbm affinity estimate (log intensity, higher = more binding, comparable within an allelic series)"
